Calls of active or inactive are those of the source. Unless noted, how the calls were made is not given here.
Legend:
[1] = HepG2 liver cancer cell viability effects, profiling panel, resazurin fluorescence, 24 h, PK04 Diversity Set (AID 1172); details: higher = more signal
[2] = basal S. cerevisiae growth modulation, no modifier, primary screen, OD600, strain BY4716, 24 h, basal condition (AID 1173); details: OD600, 24 h, higher = more signal, called active from +8 up or from −8 down
[3] = MM1S myeloma cell viability, profiling panel, resazurin fluorescence, basal, 24 h, PK04 Diversity Set (AID 1174); details: higher = more signal, called active from +8 up or from −8 down;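 further: MM1S multiple myeloma cell line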
[4] = target: Dihydroorotate dehydrogenase (quinone), mitochondrial (Plasmodium falciparum (isolate 3D7)) (UniProt Q08210); test: PfDHODH enzyme inhibitors, primary screen, biochemical, C-terminal His tag, absorbance 600 nm (AID 1175); details: DCIP absorbance 600 nm, higher = more signal, called active from +8 up or from −8 down;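 further: recombinant parasite enzyme with a five histidine tag at its C terminus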
[5] = P. aeruginosa biofilm formation inhibitors, primary screen, strain PAO1, LB-PBS medium, absorbance 600 nm (AID 1176); details: P. aeruginosa PAO1 growth/biofilm, A600, 12 h; higher = more signal
[6] = S. cerevisiae RM11-1a growth modifiers, primary screen, strain RM11-1a, OD600, basal, 24 h (AID 1177); details: OD600, 24 h, higher = more signal, called active from +8 up or from −8 down;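 further: cultures grown under basal conditions with no added stressor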
[7] = E. coli acrAB mutant growth effects, primary screen, E. coli filamentation inducers, strain DRC39, OD650, 24 h (AID 1178); details: higher = more signal, called active from +8 up or from −8 down;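 further: growth measured as culture turbidity by optical density at 650 nm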
[8] = E. coli acrAB mutant growth effects, primary screen, E. coli filamentation inducers, strain DRC39, OD650, 48 h (AID 1179);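 further: screen aims at cell division blockers that make cells filament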; details: E. coli DRC39 delta-acrAB growth, higher = more signal, called active from +8 up or from −8 down
[9] = RPMI8226 myeloma cell viability, profiling panel, resazurin fluorescence, basal, 24 h, PK04 Diversity Set (AID 1180); details: higher = more signal;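 further: RPMI8826 multiple myeloma cell line at 5000 cells per well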
[10] = target: E3 ubiquitin-protein ligase XIAP (Homo sapiens) (UniProt P98170); test: XIAP binders, primary screen, biophysical, small-molecule microarray, fluorescence 635 nm (AID 1181); details: small-molecule microarray binding, higher = more signal;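 further: score merges 667 nm emission and signal to noise over triplicate slides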
[11] = tested on: XIP peptide (Xip251-270) binding; test: small-molecule binders of XIP peptide, primary screen, biochemical, small-molecule microarray, fluorescence 635/667 nm, 0.1 µg/mL protein (AID 1182); details: fluorescent protein binding, 635 nm, higher = more signal, called active from +8 up or from −8 down
XIP peptide (Xip251-270) = test: small-molecule binders of XIP peptide, primary screen, biochemical, small-molecule microarray, fluorescence 635/667 nm, 0.5 µg/mL protein (AID 1183); details: small-molecule microarray binding, fluorescence 635 nm; higher = more signal
[12] = Plasmodium falciparum growth inhibition, primary screen, strain 3D7, DAPI fluorescence, 100 nL (AID 1184);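 further: parasites grown inside human red blood cells in medium with human serum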; details: P. falciparum 3D7 growth, 3 d, higher = more signal
[13] = target: Homeobox protein Hox-A13 (Mus musculus) (UniProt Q62424); test: inhibitors of HoxA13-DNA binding, primary screen, biochemical, fluorescence polarization, labeled oligonucleotide (AID 1185); details: 15 min, higher = more signal, called active from +8 up or from −8 down
[14] = inhibitors of hydroxyurea-induced Chk1 phosphorylation, primary screen, imaging, HeLa, phospho-Chk1 antibody, percent positive cells (AID 1186); details: hydroxyurea-induced phospho-Chk1 immunofluorescence imaging, higher = more signal
[15] = inhibitors of hydroxyurea-induced Chk1 phosphorylation, primary screen, imaging, HeLa, phospho-Chk1 nuclear intensity (AID 1187); details: hydroxyurea-induced phospho-Chk1 immunofluorescence imaging, higher = more signal

Sequence of E3 ubiquitin-protein ligase XIAP (Homo sapiens) (P98170 whole entry, looked up): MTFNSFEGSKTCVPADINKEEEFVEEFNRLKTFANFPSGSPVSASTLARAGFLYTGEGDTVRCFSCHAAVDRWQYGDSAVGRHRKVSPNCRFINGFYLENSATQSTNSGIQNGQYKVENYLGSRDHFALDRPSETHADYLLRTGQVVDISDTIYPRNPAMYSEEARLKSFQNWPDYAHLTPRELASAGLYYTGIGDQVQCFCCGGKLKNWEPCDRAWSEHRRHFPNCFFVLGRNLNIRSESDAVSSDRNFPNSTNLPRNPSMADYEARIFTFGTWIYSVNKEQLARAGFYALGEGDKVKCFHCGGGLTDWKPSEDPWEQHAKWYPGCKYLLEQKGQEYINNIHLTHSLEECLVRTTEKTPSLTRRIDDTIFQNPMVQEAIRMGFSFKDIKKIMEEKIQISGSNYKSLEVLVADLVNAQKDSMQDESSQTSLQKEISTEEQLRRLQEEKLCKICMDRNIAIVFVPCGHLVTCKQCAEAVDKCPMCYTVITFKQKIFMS
Sequence of Homeobox protein Hox-A13 (Mus musculus) (Q62424 whole entry, looked up): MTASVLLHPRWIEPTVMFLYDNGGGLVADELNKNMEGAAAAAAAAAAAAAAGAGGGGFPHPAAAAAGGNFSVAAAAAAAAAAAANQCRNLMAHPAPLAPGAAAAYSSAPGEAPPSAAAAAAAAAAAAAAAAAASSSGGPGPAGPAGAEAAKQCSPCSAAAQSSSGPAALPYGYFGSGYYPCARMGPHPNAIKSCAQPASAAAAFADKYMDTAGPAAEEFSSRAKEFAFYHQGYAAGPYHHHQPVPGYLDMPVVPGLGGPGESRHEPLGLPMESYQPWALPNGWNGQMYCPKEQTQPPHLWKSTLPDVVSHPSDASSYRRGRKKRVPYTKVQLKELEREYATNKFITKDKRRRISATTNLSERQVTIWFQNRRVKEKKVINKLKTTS
Sequence of Dihydroorotate dehydrogenase (quinone), mitochondrial (Plasmodium falciparum (isolate 3D7)) (Q08210 whole entry, looked up): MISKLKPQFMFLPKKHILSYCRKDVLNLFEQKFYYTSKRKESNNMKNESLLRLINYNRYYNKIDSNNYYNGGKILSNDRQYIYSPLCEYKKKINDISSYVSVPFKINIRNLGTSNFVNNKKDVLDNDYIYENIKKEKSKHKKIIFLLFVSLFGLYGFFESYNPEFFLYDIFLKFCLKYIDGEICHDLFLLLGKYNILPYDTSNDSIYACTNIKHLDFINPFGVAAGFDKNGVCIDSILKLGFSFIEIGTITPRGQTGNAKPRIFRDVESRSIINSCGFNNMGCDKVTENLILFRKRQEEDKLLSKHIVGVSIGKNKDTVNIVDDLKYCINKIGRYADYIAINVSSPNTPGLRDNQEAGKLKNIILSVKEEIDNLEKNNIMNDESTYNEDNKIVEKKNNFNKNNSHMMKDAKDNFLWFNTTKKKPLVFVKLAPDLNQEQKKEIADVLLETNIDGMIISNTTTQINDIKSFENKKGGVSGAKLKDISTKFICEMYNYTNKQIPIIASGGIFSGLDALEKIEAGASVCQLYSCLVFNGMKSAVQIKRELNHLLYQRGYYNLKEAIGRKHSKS

Row | Compound | z-score [1] | z-score [2] | z-score [3] | composite z-score [4] | z-score [5] | z-score [6] | z-score [7] | z-score [8] | z-score [9] | composite z-score [10] | composite z-score [11] | composite z-score (XIP peptide (Xip251-270)) | z-score [12] | z-score [13] | z-score [14] | z-score [15]
1 | C=C(CCCC)/C(=C/C[C@H](OC(=O)c1ccncc1)c1ccccc1OCCO)c1cnc2ccccc2c1 | 0.381 | -0.0677 (inactive) | -1.07 (inactive) | -2.03 (inactive) | 1.23 (inactive) | -0.254 (inactive) | 0.133 (inactive) | 0.126 (inactive) | -0.64 | -0.252 | 0.8 (inactive) | 0.575 | -2.96 | -4.41 (inactive) | 0.618 (inactive) | 0.783 (inactive)
2 | O=C1O[C@H](c2ccccc2)[C@H](c2ccccc2)N2[C@H]1[C@@H](C(=O)N1CCCCCCC1)[C@]1(C(=O)Nc3ccc(C#CC4=CCCCC4)cc31)[C@H]2c1ccc(OCCO)cc1 | -0.881 | 0.362 (inactive) | 0.241 (inactive) | -0.585 (inactive) | 2.25 (inactive) | 0.6 (inactive) | 0.825 (inactive) | 0.286 (inactive) | 0.326 | 1.08 | 2.27 (inactive) | 0.77 | -2.33 | -15.4 (active) | 0.606 (inactive) | 1.04 (inactive)
3 | COc1cc(NN2C(C(O)c3ccco3)C=CC3C(=O)N(c4ccccc4)C(=O)C32)cc(OC)c1OC (centres undefined) | -1.41 | 1.58 (inactive) | -1.68 (inactive) | -2 (inactive) | 0.711 (inactive) | 0.178 (inactive) | -0.225 (inactive) | -1.32 (inactive) | -1.08 | -0.081 | 0.318 (inactive) | 0.737 | -0.372 | -3.83 (inactive) | 0.153 (inactive) | -0.416 (inactive)
4 | O=C1O[C@H](c2ccccc2)[C@H](c2ccccc2)N2[C@H]1[C@@H](C(=O)N1CCCCCCC1)[C@]1(C(=O)Nc3ccc(C#CCCO)cc31)[C@H]2c1ccccc1OCCO | -0.118 | 1.09 (inactive) | -1.12 (inactive) | 0.929 (inactive) | 1.15 (inactive) | 2.99 (inactive) | -0.805 (inactive) | -0.106 (inactive) | -2.97 | 2.87 | 9.51 (active) | 1.07 | -2.07 | 4.52 (inactive) | 0.208 (inactive) | 0.259 (inactive)
5 | C=CCOC(=O)[C@@H]1[C@H]2C(=O)O[C@H](c3ccccc3)[C@H](c3ccccc3)N2[C@H](c2ccc(OCCOC(=O)[C@@H]3C[C@@H]4C(=O)NCC(=O)N4[C@@H]3c3ccc(O)cc3)cc2)[C@@]12C(=O)Nc1ccc(I)cc12 | 0.978 | 0.286 (inactive) | 1.11 (inactive) | -0.365 (inactive) | 0.118 (inactive) | 1.38 (inactive) | 0.202 (inactive) | -0.515 (inactive) | 1.3 | 0.164 | 0.549 (inactive) | 0.849 | -1.77 | -0.29 (inactive) | 0.273 (inactive) | 0.702 (inactive)
6 | C=C(/C(=C/C[C@H](OC(C)=O)c1ccccc1OCCO)c1cnc2ccccc2c1)C(C)C | -0.558 | 0.323 (inactive) | -1.09 (inactive) | -5.2 (inactive) | 2.19 (inactive) | 1 (inactive) | -0.672 (inactive) | -0.622 (inactive) | -0.817 | -0.238 | 0.609 (inactive) | -0.167 | -2.76 | -5.41 (inactive) | 0.284 (inactive) | -0.141 (inactive)
7 | CCCCC(CC)C(O)C1C=CC2C(=O)N(Cc3ccccc3)C(=O)C2N1n1cnnc1 (centres undefined) | -0.661 | 0.374 (inactive) | -0.763 (inactive) | -0.495 (inactive) | -0.445 (inactive) | -0.666 (inactive) | -1.03 (inactive) | -1.46 (inactive) | -1.01 | 0.0228 | 0.0978 (inactive) | 0.671 | -0.465 | -3.42 (inactive) | 0.419 (inactive) | -0.454 (inactive)
8 | COc1ccccc1CN1C(=O)c2ccccc2[C@@]2(Cc3ccccc3N(CC(C)C)C2=O)[C@@H]1c1ccc(CO)cc1 | -0.593 | 0.0849 (inactive) | -0.681 (inactive) | -0.359 (inactive) | 0.332 (inactive) | -1.04 (inactive) | -0.169 (inactive) | -0.0353 (inactive) | -0.564 | 0.0957 | -0.25 (inactive) | 0.607 | -0.422 | -0.795 (inactive) | -0.132 (inactive) | -0.425 (inactive)
9 | COC(=O)[C@@]1(Cc2ccc(OC)cc2)[C@H]2c3cc(C(=O)N(C)C)n(Cc4ccccn4)c3C[C@H]2CN1C(=O)c1ccccc1 | -0.961 | 1.28 (inactive) | -1.24 (inactive) | 1.02 (inactive) | 0.976 (inactive) | 0.607 (inactive) | -1.13 (inactive) | -0.6 (inactive) | -0.838 | 0.155 | 0.544 (inactive) | -0.765 | -1.54 | -5.52 (inactive) | -0.276 (inactive) | -0.406 (inactive)
10 | C[N+](C)(C)CCCC[C@@H]1NC(=O)[C@H]2C[C@@H](C(=O)NCCCCCCNC(=O)CS)[C@@H](c3cccc(OCCO)c3)N2C1=O | -0.191 | 0.578 (inactive) | -0.0499 (inactive) | 0.459 (inactive) | -0.0896 (inactive) | 0.293 (inactive) | 0.474 (inactive) | 0.645 (inactive) | -0.442 | -0.227 | 0.173 (inactive) | 0.487 | -0.135 | -1.87 (inactive) | 0.964 (inactive) | 1.2 (inactive)
11 | CCC(CC)C(O)C1C=CC2C(=O)NC(=O)C2N1Nc1ccc(Cl)cc1Cl (centres undefined) | -1.82 | -3.65 (inactive) | -1.46 (inactive) | 0.925 (inactive) | 1.26 (inactive) | 1.27 (inactive) | -0.682 (inactive) | -0.459 (inactive) | -1.52 | 0.0187 | 0.625 (inactive) | 0.587 | -0.225 | -4.8 (inactive) | 0.724 (inactive) | 0.786 (inactive)
12 | COC(=O)[C@@]1(Cc2ccc(OC)cc2)[C@H]2c3cc(C(=O)N(C)C)n(CCc4ccccn4)c3C[C@H]2CN1C(=O)c1ccccc1 | -1.31 | 2.55 (inactive) | -2.34 (inactive) | -0.0595 (inactive) | 0.908 (inactive) | 1.51 (inactive) | -1.2 (inactive) | -0.655 (inactive) | -1.93 | 0.264 | -0.312 (inactive) | -0.7 | -1.52 | -2.39 (inactive) | 0.808 (inactive) | 0.0643 (inactive)
13 | COC(=O)C[C@H]1O[C@]2(C(=O)N(C)c3ccccc32)[C@@H](C)[C@@H]1[Si](C)(C)F | 0.951 | -2.55 (inactive) | 1.55 (inactive) | -1.49 (inactive) | 0.908 (inactive) | -2.64 (inactive) | 1.51 (inactive) | 0.847 (inactive) | 2.42 | 0.103 | -0.0066 (inactive) | 0.181 | 0.522 | -1.19 (inactive) | 0.23 (inactive) | 0.843 (inactive)
14 | COc1ccc([C@H]2OC[C@@H]3C[C@@H](Cc4ccccc4)C(=O)N32)cc1 | -0.384 | -3.32 (inactive) | 0.111 (inactive) | -0.431 (inactive) | -0.0513 (inactive) | -0.64 (inactive) | -0.562 (inactive) | -0.873 (inactive) | -0.219 | -0.0337 | 0.617 (inactive) | 0.0682 | 0.583 | -1.06 (inactive) | 0.375 (inactive) | 0.0727 (inactive)
15 | CCC(CC)C(O)C1C=CC2C(=O)NC(=O)C2N1Nc1ccccn1 (centres undefined) | -1.34 | 0.341 (inactive) | -1.76 (inactive) | -0.629 (inactive) | 0.503 (inactive) | 0.469 (inactive) | -0.485 (inactive) | 0.333 (inactive) | -1.11 | 0.162 | -0.471 (inactive) | 0.579 | -0.3 | -0.375 (inactive) | 0.933 (inactive) | 0.481 (inactive)
16 | O=C1C[C@@](C(=O)NC2CC2)(c2ccc([N+](=O)[O-])cc2)[C@@H](c2ccc(CO)cc2I)N1C1CCCCC1 | 0.0684 | -0.466 (inactive) | -0.191 (inactive) | -0.716 (inactive) | 0.512 (inactive) | -0.0222 (inactive) | 0.149 (inactive) | -0.528 (inactive) | -0.538 | 0.123 | 0.0057 (inactive) | 0.693 | -1.28 | -4.72 (inactive) | -0.254 (inactive) | -0.233 (inactive)
17 | [N-]=[N+]=NCc1ccccc1[C@@H]1OC(c2ccc(OCCCO)cc2)=N[C@]1(Cc1ccccc1)C(N)=O | 0.854 | -2.19 (inactive) | -0.422 (inactive) | -0.717 (inactive) | 0.177 (inactive) | 0.895 (inactive) | 0.671 (inactive) | -0.492 (inactive) | -0.0348 | 0.319 | 0.906 (inactive) | 0.689 | -2.13 | -3.49 (inactive) | -0.395 (inactive) | -0.0798 (inactive)
18 | CC(C)[Si]1(C(C)C)O[C@@H](c2ccccc2)c2cc(-c3ccc(-c4ccc(Cl)c(Cl)c4)o3)nc(-c3ccccc3)c21 | -0.0945 | -1.38 (inactive) | -0.274 (inactive) | 1.74 (inactive) | 0.574 (inactive) | -0.282 (inactive) | -0.0522 (inactive) | -0.221 (inactive) | -0.406 | -0.202 | -0.142 (inactive) | 0.6 | 0.283 | -1.68 (inactive) | 0.025 (inactive) | -0.606 (inactive)
19 | COc1ccc([Si](C)(C)[C@H]2[C@H](CCO)O[C@@]3(C(=O)N(Cc4ccc(N(C=O)c5ccccc5)cc4)c4ccccc43)[C@@H]2C)cc1 | -1.57 | 1.83 (inactive) | -3.71 (inactive) | 0.041 (inactive) | 2.06 (inactive) | 4.71 (inactive) | 0.216 (inactive) | -0.495 (inactive) | -2.77 | -0.163 | 0.381 (inactive) | 0.282 | -1.93 | -0.824 (inactive) | 1.27 (inactive) | -0.123 (inactive)

Reference: PubChem BioAssay
